The record followed here is PubChem BioAssay (Tox21).

Each structure is given as a SMILES string. Unmarked numbers belong to inactive results. Results filed as inconclusive are left out. Active and inactive are the calls of the source. Unless noted, calls follow the shape of the dose curve; as a rule, active = well fitted curve in the direction sought with a large enough effect in the repeat runs; inconclusive = weak or mixed curves; inactive = no such curve, though single readings can be large; an effect the other way counts as inactive or inconclusive.

A short description of test [1]: A CellTox Green Cytotoxicity Assay to monitor cytotoxicity in HEK293 cells - 32 hour (AID 1224881). Also: nearly all actives have a fitted effect of over 40% in size. The essentials:
(§1)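 Cells (HEK293, 600/well) and dye reagent are dispensed together. After 5 h at 37 C, 23 nL compound is pinned in. Plates stay at 37 C for 40 h with fluorescence read at 0h, 8h, 16h, 24h, 32h and 40h.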

Test [2] is described as follows: A CellTox Green Cytotoxicity Assay to monitor cytotoxicity in HepG2 cells - 0 hour (AID 1224882). Also: nearly all actives have a fitted effect of over 35% in size. In a few lines: (§2)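 Cells and non-lytic dye reagent are dispensed together (600 HepG2 cells/well) and incubated 5 h before DMSO compound transfer. Kinetic fluorescence is then recorded in the same wells during 40 h at 37 C.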
A short description of test [3]: A CellTox Green Cytotoxicity Assay to monitor cytotoxicity in HepG2 cells - 32 hour (AID 1224883). Also: nearly all actives have a fitted effect of over 50% in size. The essentials:
as §2

The nature of test [4]: qHTS RealTime-Glo MT Cell Viability Assay in HepG2 cells - 16 hour (AID 1224885). Also: nearly all actives have a fitted effect of over 50% in size. The essentials:
(§3)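 Tox21 10K library screened in qHTS format on HepG2 cells carrying RealTime-Glo reagents. Compounds were added after a 5 h preincubation, and the luminescent signal from continuous culture was measured repeatedly during 40 h treatment.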

A short description of test [5]: qHTS RealTime-Glo MT Cell Viability Assay in HEK293 cells - 24 hour (AID 1224886). Also: top concentration of the series differs between compounds; nearly all actives have a fitted effect of over 50% in size. In a few lines: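 Luminescence generated by NanoLuc from substrate produced by living HEK293 cells served as the viability signal. Each value reflects the reading at its stated time point during continuous 40 h compound exposure at 37 C.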
Test [6] can be described thus: qHTS RealTime-Glo MT Cell Viability Assay in HEK293 cells - 8 hour (AID 1224887). Also: top concentration of the series differs between compounds; nearly all actives have a fitted effect of over 50% in size. The essentials: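 Real-time viability in HEK293: signal arises when living cells convert a prosubstrate for NanoLuc in the medium, so luminescence tracks viable cell number. Compound (23 nL, DMSO) added 5 h post-seeding; kinetic reads at 0–40 h, 37 C.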
Test [7] in a line: A CellTox Green Cytotoxicity Assay to monitor cytotoxicity in HEK293 cells - 16 hour (AID 1224888). Also: nearly all actives have a fitted effect of over 35% in size. In a few lines:
as §1

Test [8] can be described thus: qHTS RealTime-Glo MT Cell Viability Assay in HepG2 cells - 0 hour (AID 1224889). Also: nearly all actives have a fitted effect of over 50% in size. In a few lines: as §3
Test [9] can be described thus: A CellTox Green Cytotoxicity Assay to monitor cytotoxicity in HepG2 cells - 8 hour (AID 1224890). Also: nearly all actives have a fitted effect of over 45% in size. In a few lines: as §2
A short description of test [10]: qHTS assay to identify small molecule antagonists of the estrogen receptor alpha (ER-alpha) signaling pathway using the BG1 cell line in the presence of 0.1 nM 17-beta-estradiol - cell viability counter screen (AID 1259241). Also: nearly all actives have a fitted effect of over 40% in size. In a few lines: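 The cell line endogenously expresses full-length ER-alpha and carries four EREs driving luciferase. Cells are cultured 5 days hormone-free, treated 22 hr with compounds and 0.1 nM estradiol, then viability is read by fluorescence.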

The nature of test [11]: qHTS assay to identify small molecule antagonists of the androgen receptor (AR) signaling pathway using the MDA cell line in the presence of 0.5 nM R1881 - cell viability counter screen (AID 1259242). Also: nearly all actives have a fitted effect of over 45% in size. The essentials: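 Steps: plate MDA-kb2 cells, rest 5 hr at 37C without CO2; pin in compounds in DMSO; add R1881 to 0.5 nM final; incubate 16 hr; add CellTiter-Fluor, 30 min; read fluorescence.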

Test [12] concerns the target Estrogen receptor (Homo sapiens) (UniProt P03372). Briefly: qHTS assay to identify small molecule antagonists of the estrogen receptor alpha (ER-alpha) signaling pathway using the BG1 cell line in the presence of 0.1 nM 17-beta-estradiol (AID 1259244). Also: nearly all actives have a fitted effect of over 50% in size. The essentials: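 Antagonist mode: compounds in DMSO are pinned onto VM7Luc4E2 reporter cells, 0.1 nM final 17beta-estradiol is added, and after 22 h at 37C luciferase luminescence is measured with ONE-Glo.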

Test [13] in a line: qHTS assay to identify small molecule HDAC inhibitors (AID 1259364). Also: potency is read from the fitted curve at half-maximal effect.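 Also: wild-type HCT-116 cells with endogenous class I/II HDAC activity; nearly all actives have a fitted effect of over 45% in size.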 As to activity change, negative = inhibition: top concentration of the series differs between compounds. The essentials: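 Cells (HCT-116, wild type) are seeded at 1,500 per well, incubated overnight, treated with compound in DMSO for 2 hr, then developed with HDAC-Glo I/II reagent for 30 min at room temperature.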
A short description of test [14]: qHTS assay to identify small molecule HDAC inhibitors - cell viability counter screen (AID 1259365). The essentials:
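Viability readout: CellTiter-Glo luminescence. Wild-type HCT-116 cells, 2hr compound treatment following overnight attachment at 37 C.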

Test [15] can be described thus: qHTS assay to identify small molecule agonists of the sonic hedgehog signaling (Shh) pathway - cell viability counter screen (AID 1259366). Also: nearly all actives have a fitted effect of over 50% in size. In a few lines: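 Viability measured fluorometrically (CellTiter-Fluor, 1hr, 37C) in 3T3 Gli1-Luc reporter cells after 23hr compound exposure within a 24hr incubation at 37C/5% CO2.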
Test [16] is described as follows: qHTS assay to identify small molecule antagonists of the sonic hedgehog signaling (Shh) pathway - cell viability counter screen (AID 1259367). Also: nearly all actives have a fitted effect of over 55% in size. In a few lines:
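Viability was read by CellTiter-Fluor fluorescence in the same wells, reagent added 23 hr into compound treatment and incubated 1 hr at 37C. The 3T3 Gli1-Luc reporter cells (2,000/well) received conditioned medium after compound and ran 24 hr.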

Test [17] is described as follows: A CellTox Green Cytotoxicity Assay to monitor cytotoxicity in HEK293 cells - 8 hour (AID 1224884). Also: nearly all actives have a fitted effect of over 35% in size. In a few lines: as §1
Test [18] concerns the target Androgen receptor (Homo sapiens) (UniProt P10275). Kind of test: qHTS assay to identify small molecule antagonists of the androgen receptor (AR) signaling pathway using the MDA cell line in the presence of 0.5 nM R1881 (AID 1259243). Also: nearly all actives have a fitted effect of over 50% in size. The essentials:
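Stably transfected MDA-kb2 cells express luciferase from an MMTV promoter bearing both AR and GR response elements. Compounds plus 0.5 nM R1881 (final) were incubated 16 hr at 37C without CO2, then luminescence measured.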

A short description of test [19]: qHTS assay to identify small molecule agonists of the sonic hedgehog signaling (Shh) pathway (AID 1259368; calls by dose curve;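 also: NIH/3T3-derived 3T3Gli1-Luc cells carrying a stable Gli1-driven firefly luciferase reporter; series mostly up to about 92 µM; nearly all actives have a fitted effect of over 15% in size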). The essentials:
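Cells of a mouse NIH/3T3 clone stably expressing luciferase under the Gli1 transcriptional response element are exposed to test chemicals for 24 hr at 37 C. Pathway activation is detected as a rise in luminescence.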

Test [20] in a line: qHTS assay to identify small molecule phospholipidosis (PLD) inducers (AID 1259344; active = well fitted curve in the direction sought with a large enough effect; an effect the other way counts as inactive or inconclusive). In a few lines: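 Phospholipid accumulation was scored by imaging: fixed, Hoechst-counterstained HepG2 cells stained with LipidTOX Red after 24 h compound exposure at 37 C. Read-outs were pit count and pit intensity per well or per cell, with amiodarone and DMSO controls.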
% is scaled to controls: 0 for no effect and ±100 for the full control effect.

Chain of Estrogen receptor (Homo sapiens) (P03372 whole entry, looked up): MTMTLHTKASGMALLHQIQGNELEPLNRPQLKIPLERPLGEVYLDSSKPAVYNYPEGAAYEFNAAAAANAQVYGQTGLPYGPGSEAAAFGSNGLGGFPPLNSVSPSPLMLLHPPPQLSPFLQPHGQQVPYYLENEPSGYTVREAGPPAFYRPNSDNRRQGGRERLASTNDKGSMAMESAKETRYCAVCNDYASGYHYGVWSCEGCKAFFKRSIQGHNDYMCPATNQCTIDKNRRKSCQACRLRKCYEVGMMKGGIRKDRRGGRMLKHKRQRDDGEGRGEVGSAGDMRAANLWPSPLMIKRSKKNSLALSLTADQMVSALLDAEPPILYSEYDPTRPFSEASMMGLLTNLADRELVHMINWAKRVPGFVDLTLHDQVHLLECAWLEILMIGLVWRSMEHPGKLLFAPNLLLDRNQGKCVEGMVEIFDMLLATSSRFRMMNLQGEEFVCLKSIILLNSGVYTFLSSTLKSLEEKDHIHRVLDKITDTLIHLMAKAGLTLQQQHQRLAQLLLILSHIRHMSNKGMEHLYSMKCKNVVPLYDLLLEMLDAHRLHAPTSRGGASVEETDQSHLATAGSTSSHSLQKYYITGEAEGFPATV
Chain of Androgen receptor (Homo sapiens) (P10275 whole entry, looked up): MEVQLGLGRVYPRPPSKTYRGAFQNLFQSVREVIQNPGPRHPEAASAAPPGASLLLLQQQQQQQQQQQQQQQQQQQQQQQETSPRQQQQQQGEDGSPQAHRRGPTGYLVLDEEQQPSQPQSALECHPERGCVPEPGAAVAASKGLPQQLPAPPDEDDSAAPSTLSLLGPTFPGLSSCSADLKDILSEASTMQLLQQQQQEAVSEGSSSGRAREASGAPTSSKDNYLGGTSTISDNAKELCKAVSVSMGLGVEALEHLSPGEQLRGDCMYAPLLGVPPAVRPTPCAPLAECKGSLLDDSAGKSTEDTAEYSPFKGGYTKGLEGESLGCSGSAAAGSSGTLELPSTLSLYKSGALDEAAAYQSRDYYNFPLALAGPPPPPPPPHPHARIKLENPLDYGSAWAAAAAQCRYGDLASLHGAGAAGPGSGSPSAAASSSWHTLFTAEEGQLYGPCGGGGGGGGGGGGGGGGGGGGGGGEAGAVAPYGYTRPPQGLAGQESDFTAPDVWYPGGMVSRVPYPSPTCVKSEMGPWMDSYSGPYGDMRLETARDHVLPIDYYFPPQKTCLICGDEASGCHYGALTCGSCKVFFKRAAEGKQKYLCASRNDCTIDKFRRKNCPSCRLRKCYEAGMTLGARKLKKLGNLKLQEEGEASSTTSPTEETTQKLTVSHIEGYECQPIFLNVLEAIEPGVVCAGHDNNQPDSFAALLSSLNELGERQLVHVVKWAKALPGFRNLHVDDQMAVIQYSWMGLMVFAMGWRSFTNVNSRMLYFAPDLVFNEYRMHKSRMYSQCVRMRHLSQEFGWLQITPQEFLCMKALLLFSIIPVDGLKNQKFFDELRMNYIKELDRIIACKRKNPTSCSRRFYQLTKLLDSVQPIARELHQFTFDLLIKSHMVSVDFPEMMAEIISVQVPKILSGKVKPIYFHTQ

With `CCCN1CCC[C@@H]2Cc3[nH]ncc3C[C@H]21`, the Potency entry in test [1], in test [3], in test [4], in test [5], in test [6] and in test [7] was “inactive” in each case. For the same compound, the Potency result in test [9], in test [11], in test [12], in [13], in test [15] and in test [16] was “inactive” each time. In addition, the outcome in test [2], in [8], in test [10] and in test [14] was inactive.
As for `CCC(CC)(CNC(=O)CCCO)c1cccc(OC)c1`, the Potency result in [1], in test [3], in test [17], in [5], in test [6] and in [9] was “inactive” in each case. Besides, the Potency result in [11], in test [18], in test [12], in [15] and in test [16] was “inactive” throughout. Also, the call in test [2], in test [8], in [10], in [14] and in test [19] was inactive.
Consider `CN1COCN(Cc2cnc(Cl)s2)/C1=N\[N+](=O)[O-]`, for which the Potency entry in test [1], in [3], in test [4], in test [5], in test [6] and in test [7] was “inactive” throughout. Also, the Potency result in test [9], in test [11], in test [15] and in [16] was “inactive” in each case. The call in [2], in test [8], in test [10], in test [14] and in test [19] was inactive.
In the case of `c1cncc([C@@H]2CCCCN2)c1`, the Potency result in test [1], in test [3], in test [4], in test [5], in test [6] and in [7] was “inactive” each time. Also, the Potency result in test [11], in [12], in test [15] and in test [16] was “inactive” throughout. In addition, the result in test [2], in test [8], in test [10], in test [14] and in [19] was inactive.
As to `NNCc1ccccc1`, the Potency result in test [1], in test [3], in test [17], in [6], in test [7] and in test [9] was “inactive” in each case. The Potency entry in [11], in [12], in [15] and in test [16] was “inactive” throughout. Besides, the compound was called inactive in [2], in test [8], in test [10], in test [14] and in test [19]. The Potency in test [13] is 11.1 µM (active).
On to `Clc1nc(Cl)nc(Nc2ccccc2Cl)n1`, for which the Potency result in [1], in [3], in [17], in test [5], in [6] and in [9] was “inactive” in each case. The Potency result in [11], in test [12], in test [15] and in test [16] was “inactive” each time. Also, the compound was classed as inactive in test [2], in test [8], in test [10], in test [14] and in [19].
Take `CCCCCCC(=O)CCCCCC/C=C/C[C@@H](O)[C@H](O)[C@@](N)(CO)C(=O)O`: the cytotoxicity increase in test [1] was -8.63% [at 15.8 µM]; in [3], -23.6% [at 15.8 µM]; in test [17], -3.97% [at 15.8 µM]. Further, the cytotoxicity in test [2] was -17.7% [at 15.8 µM]. Further, the activity change, negative = cytotoxicity in test [5] was -0.165% [at 15.8 µM]; in test [6], -1.55% [at 15.8 µM]; in test [8], 3.64% [at 15.8 µM]; in [10], 7.82% [at 19 µM]; in test [14] it was -0.234% [at 19 µM]. In addition, the activity change in [7] is -6.94% [at 15.8 µM, stronger effect = higher value]; in [19], -0.137% [at 18.9 µM]. The viability change, negative = cytotoxic was 8.38% [at 19 µM] in [11], 4.09% [at 19 µM] in test [15] and -0.502% [at 19 µM] in [16]. Also, the figures for the activity change, negative = inhibition in test [12] and in test [13] were 5.03% [at 19 µM] and 6.81% [at 19 µM], respectively. In addition, the Potency entry in test [20] was “inactive”.
